Bioassay records from PubChem BioAssay.
TTR transcr act: TTR transcription activators in neuroblastoma reporter cells, primary screen, cell-based, luminescence, SH-SY5Y, TTR promoter Gaussia luciferase | 92,000 tested, 1.3% active | 100% = recombinant luciferase protein wells | activation, % at 16.7 µM;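 active = activation above the mean of all tested compounds plus 3 SD, cut at about 9.5% in these data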;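 also: cells exposed to compounds for one day before reading; 0% = median of all test compound wells on the plate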
HuH7 TTR inh: TTR promoter reporter inhibitors in hepatoma cells, counter-screen for TTR transcription activator project, cell-based, luminescence, HuH7 hepatoma; 1,100 tested, 4% active; shares compounds with TTR transcr act; AID 1117279, 2014; HuH7 TTR promoter-Gaussia luciferase reporter; inhibition, % at 16.7 µM;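 active = average inhibition above the solvent-only control wells' mean plus 3 SD, cut at about 15% in these data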;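 also: 0% = cells with DMSO only and 100% = cells with inhibitor control FD; inhibitors lower well luminescence so higher value means more inhibition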
TTR up confirm: TTR transcription activators, retest, confirmation, cell-based, luminescence, SH-SY5Y, triplicate; shares compounds with TTR transcr act; SHSY5Y TTR promoter Gaussia luciferase; 100% = purified Lucia enzyme wells, no cells; activation, % at 16.7 µM; 1,100 tested, under 10 active;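 active = mean activation above a set limit taken from the earlier primary screen, cut at about 11% in these data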;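 also: 0% = DMSO-treated cells and 100% = recombinant Lucia luciferase without cells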
An asterisk follows results filed as active; ! = a repeat was not active. Shown is part of a subset that was picked to be rich in hits.

SMILES	TTR transcr act	others
O=C(Cc1ccccc1)c1c[nH]c(C(=O)NCc2ccncc2)c1	2
Cc1ccsc1CN(C)C(=O)C(NC(=O)c1cccc(S(=O)(=O)N2CCOCC2)c1)C(C)C (stereo not given)	2
CC1CCC2(CC1)CCC2NCc1ccc(Cl)cc1 (stereo not given)	0
CCOC(=O)[C@@]12CCCC=C1N(CCc1ccc(Cl)cc1)C(=O)[C@H]2CC(=O)N1CCC(c2ccccc2)CC1	0
CC(C(=O)Nc1ccc(Cl)cc1Cl)N1C(=O)NC2(CCCC2)C1=O (stereo not given)	-1
COc1cc(NC(=O)c2cnn3c(C)cc(C)nc23)cc(OC)c1OC	1
O=C(CN1C(=O)CSc2ccc(S(=O)(=O)N3CCOCC3)cc21)NCc1c(F)cccc1Cl	0
CC(C(=O)NC1CCCCC1)N(Cc1ccc(F)cc1)C(=O)c1snc(C(N)=O)c1N (stereo not given)	2
Cc1cccc(/C(N)=N/OC(=O)Cc2cccc3ccccc23)c1	2
O=c1[nH]c2ccccc2nc1NCc1ccccc1	-2
CC(=O)Nc1cccc(-c2ccnc3c2CC(C(=O)Nc2cccc(NS(C)(=O)=O)c2)O3)c1 (stereo not given)	17*	HuH7 TTR inh=-22;TTR up confirm=1
Cc1noc(NC(=O)c2ccccc2C(F)(F)F)c1C#N	12*	HuH7 TTR inh=-25;TTR up confirm=1
COC(=O)[C@]12C[C@H](CC(=O)NCc3ccc(OC)c(OC)c3)C(=O)N(Cc3cccc4ccccc34)C1=C[C@H](C1CCCC1)O[C@@H]2C	-3
C#CCOCCOCCOCCNc1nc(N2CCOCC2)nc(N2CCN(C(=O)[C@H](CCCCN)n3cc([C@@H](N)CO)nn3)CC2)n1	2
O=C(NCCc1ccccc1)OCc1cn(-c2cccc(C(F)(F)F)c2)nn1	4
CC1(C)OCC(N)(CO)CO1	0
N#Cc1c(F)cccc1NCc1cccs1	14*	HuH7 TTR inh=-9;TTR up confirm=1
CCOC(=O)c1c(C=O)c(C)n(Cc2ccc(Cl)cc2)c1C	-3
CCOc1cc(CO)c(Br)cc1OCC(=O)O	1
COC(=O)[C@@]12CCCCC=C1N(CCc1ccc(Cl)cc1)C(=O)[C@H]2CC(=O)NCC1CCCCC1	4
O=c1[nH][nH]c2c1C(c1ccc(F)cc1)OC(CCc1ccccc1)C2 (stereo not given)	1
O=c1ccn([C@@H]2O[C@H](CNCc3ccc(-n4cccn4)cc3)[C@@H](O)[C@H]2O)c(=O)[nH]1	-1
Cc1c(C(=O)O)cccc1-n1c(C)cc(C=O)c1C	0
COc1n[nH]c(C(=O)Nc2cc(F)ccc2C)c1[N+](=O)[O-]	10*	HuH7 TTR inh=-15;TTR up confirm=-1
O=C(N/N=C\C=C\c1ccco1)c1cncc(Br)c1	13*	HuH7 TTR inh=-2;TTR up confirm=0
SMILES	TTR transcr act	others
COC(=O)[C@]12C[C@H](CC(=O)NCCCCc3ccccc3)C(=O)N(Cc3ccc(Cl)cc3Cl)C1=C[C@H](C(C)C)O[C@@H]2C1CC1	2
Cc1cc(N2CCOCC2)nc2ccc(NC(=O)C3CCCCC3)cc12	0
CC1(C)OC2OC(COC(=O)c3ccc([N+](=O)[O-])cc3)C3OC(C)(C)OC3C2O1 (stereo not given)	0
CCOC(=O)CNC(=O)C1Cc2ccccc2CN1S(=O)(=O)c1cccs1 (stereo not given)	-2
CC1(c2nnnn2Cc2ccccc2)CN(S(C)(=O)=O)CC(=O)N1Cc1cccs1 (stereo not given)	-1
Cn1c(=O)n(CCC(=O)O)c2ccccc21	-1
COC(=O)CSC1=C(C#N)C(c2ccccc2F)CC(=O)N1 (stereo not given)	-1
O=C(NC1CCCCN(Cc2cccc(Cl)c2)C1=O)c1c(F)cccc1F (stereo not given)	-1
CCCCCCCC(=O)NC1=NC(=O)C(C)(C)S1	13*	HuH7 TTR inh=3;TTR up confirm=1
COc1ccc(CCNC(=O)CCn2c(SCC(=O)N3CCCC3)nc3ccccc3c2=O)cc1OC	1
O=C(C1CC1)N1CCN=C1SCc1cccc(F)c1	0
COc1cccc(CSc2nc3ccccc3[nH]2)c1	0
Cc1cc(O)c2c(C)c(CC(=O)N3CCN(C(=O)C4COc5ccccc5O4)CC3)c(=O)oc2c1 (stereo not given)	9.8*	HuH7 TTR inh=10;TTR up confirm=-1
O=C(NCCc1nc2ccccc2[nH]1)/C(=C/c1ccco1)NC(=O)c1ccccc1Br	-1
COc1ccc2[nH]c3c(c2c1)CCN[C@]31C(=O)N(Cc2cn(Cc3ccccc3)nn2)c2ccccc21	2
C[C@@H]1CCCCO[C@H](CN(C)S(=O)(=O)c2cccs2)[C@H](C)CN([C@@H](C)CO)C(=O)c2cc(NC(=O)NC3CCCCC3)ccc2O1	0
COc1ccc(S(=O)(=O)N2CC(C)N(C(=O)N3CCOCC3)C2)cc1 (stereo not given)	1
S=C(NCc1cccs1)Nc1cccc2ccccc12	1
COc1ccc2[nH]c(C)c(C(=O)CN3CCOCC3)c2c1	16*	HuH7 TTR inh=-10;TTR up confirm=0
Cc1ccc2cccc(OCC(=O)N(C)CC(=O)Nc3ccc(F)cc3)c2n1	4
O=[N+]([O-])c1ccccc1OCc1nc(-c2cccs2)no1	12*	HuH7 TTR inh=-9;TTR up confirm=1
Cc1ccc(S(=O)(=O)N2[C@@H](c3ccccc3F)C(C(=O)O)=CC[C@H]2c2cccs2)cc1	13*	HuH7 TTR inh=-1;TTR up confirm=2
CCc1cccc(C)c1NC(=O)CN1C(=O)NC(CCc2ccccc2)C1=O (stereo not given)	15*	HuH7 TTR inh=-2;TTR up confirm=-1
COC(=O)[C@]12C[C@H](CC(=O)NCc3cccc4ccccc34)C(=O)N(Cc3cccc4ccccc34)C1=C[C@H](COCc1ccccc1)O[C@@H]2C	-2
O=C(NC1CCCCC1)c1ccc2c(c1)S(=O)(=O)c1ccccc1C2=O	-3
SMILES	TTR transcr act	others
O=C(CCCOc1ccccc1)N1CCN(S(=O)(=O)c2cccs2)CC1	27*	HuH7 TTR inh=-10;TTR up confirm=4
Cn1c(N)c(C(=O)CCl)c(=O)n(Cc2ccccc2)c1=O	12*
COc1ccc2[nH]c3c(c2c1)CCN[C@]31C(=O)N(C)c2ccccc21	0
Cc1ccc(Nc2cc(=O)[nH]c(=O)[nH]2)cc1Cl	9.7*	HuH7 TTR inh=-3;TTR up confirm=-1
COc1ccc(C(=O)C2CCCN(C(=O)c3c4c(nn3C)CCCC4)C2)cc1F (stereo not given)	2
CCCNC(=O)c1ccc(N2CCC3(CC2)CC(c2ccccc2)=NO3)c(NC(=O)c2cccc(OC)c2)c1	-3
C=CCN(CC=C)CC(=O)Nn1c(C)ccc1C	2
COc1ccc(S(=O)(=O)N2CCN(C(=O)CNC(=O)c3ccc4c(c3)OCO4)CC2)cc1	1
CCOC(=O)CCCCCCCCC(=O)Nc1ccc(-n2[nH]c(=O)cc2C)cc1	2
COc1ccc(C(C(=O)NCc2ccccc2)n2c(-c3ccncc3)nc3ccccc32)cc1 (stereo not given)	0
CC1(C)OC2OC(C3COC(=O)O3)C(OC(=O)c3ccccc3)C2O1 (stereo not given)	25*	HuH7 TTR inh=-7;TTR up confirm=-1
CN1C(=O)c2cc(NC(=O)C3CCOCC3)ccc2OC[C@@H]2O[C@@H](CC(=O)NCc3ccccc3F)CC[C@@H]21	0
O=C(CSC1CN(C(c2ccccc2)c2ccccc2)C1)N/N=C/c1ccccc1	-4
CN(C)c1ccc(S(=O)(=O)N2CCCCC2)cc1NC(=O)C1=COCCO1	-1
COc1ccc(NC(=O)/C=C/C(=O)O)c(OC)c1	2
O=C(NC(Cc1ccccc1)C(=O)N1CCN(c2ccc(F)cc2)CC1)c1ccccc1 (stereo not given)	-2
O=C(OCc1nc(-c2ccccc2Cl)no1)c1ccco1	0
